Measurements from PubChem BioAssay (Tox21).
Results filed as inconclusive are left out. A call without a number means that no potency is given here. Active and inactive are the calls of the source. Calls come from the whole dose curve; as a rule, active = well fitted cell-killing curve with a large enough effect in the repeat runs; inconclusive = weak or mixed curves, or effect the other way; inactive = flat fitted curve, though single readings scatter.

Test: qHTS RealTime-Glo MT Cell Viability Assay in HepG2 cells - 0 hour (AID 1224889); note: nearly all actives have a fitted effect of over 50% in size
Conditions: RealTime-Glo luminescence; series mostly up to 76.8 µM
Description: U.S. Tox21 Program National Center for Advancing Translational Sciences [NCATS] NIH Chemical Genomics Center [NCGC] U.S. Environmental Protection Agency [EPA] National Institutes of Environmental Health Sciences [NIEHS] National Toxicology Program [NTP] U.S. Food and Drug Administration [FDA] Tox21 Assay Overview: Measure of cell viability is critical in the cell-base assay. Analysis of cell viability is necessary for the characterization of cell responses to cytotoxic drugs and environmental stress. A RealTime-Glo MT Cell Viability Assay to monitor cell viability in real time of continues cell culture during 40 hours of compound treatment was used to screen Tox21 10K library compounds in HepG2 cells. The RealTime-Glo MT Cell Viability Assay is a nonlytic, homogeneous, bioluminescent method to measure cell viability in real time using a simple, plate-based method. The assay involves adding NanoLuc luciferase and a cell-permeant prosubstrate to cells in culture. Viable cells reduce the proprietary prosubstrate to generate a substrate for NanoLuc luciferase. This substrate diffuses from cells into the surrounding culture medium, where it is rapidly used by the NanoLuc Enzyme to produce a luminescent signal. The signal correlates with the number of viable cells, making the assay well suited for cytotoxicity studies.
Tox21 Assay Protocol Summary: The mixture of HepG2 cell suspension and reagents were dispensed at 600cells/6 ul/well in 1536-well tissue culture treated black solid bottom plates using a Multidrop dispenser. After the assay plates were incubated at a 37 C/5% CO2 incubator for 5 hours, 23 nL of compounds dissolved in DMSO, positive and negative controls was transferred to the assay plate by a pintool work station. The plates were incubated at 37 C for 40 hours. The luminescence intensity were measured at 0h, 8h, 16h, 24h, 32h and 40h time points using ViewLux plate reader during compound treatment.
Potency is the fitted concentration of half-maximal effect.

Row | SMILES | Potency
1 | CCCC/C=C\CCCCCCCCCC=O | inactive
2 | CCC(CC)CO | inactive
3 | COC(=O)CCCCCCCC(=O)OC | inactive
4 | CCCOC(=O)C(C)O (stereo not given) | inactive
5 | CCO[Si](CCCS)(OCC)OCC | inactive
6 | Cc1ccccc1OCC(O)CO (stereo not given) | inactive
7 | CC1COc2ccccc2N1 (stereo not given) | inactive
8 | COCCOC(=O)C1=C(C)NC(C)=C(C(=O)OC(C)C)C1c1cccc([N+](=O)[O-])c1 (stereo not given) | 601 nM (active)
9 | c1ccc2c(c1)ccc1c3ccccc3ccc21 | inactive
10 | CC(CC=O)CCCC(C)(C)O (stereo not given) | inactive
11 | Cc1ccc2c(c1)OCC(=O)CO2 | inactive
12 | COc1nccnc1NS(=O)(=O)c1ccc(N)cc1 | inactive
13 | N[C@@H](CCC(=O)Nc1ccc([N+](=O)[O-])cc1)C(=O)O | inactive
14 | C=COCCOCCOCCOC=C | inactive
15 | CC(S)C(=O)NCC(=O)O (stereo not given) | inactive
16 | NC(CO)C(=O)NNCc1ccc(O)c(O)c1O (stereo not given) | inactive
17 | O=C1c2ccccc2C(=O)N1CCl | inactive
18 | O=C(O)c1ccc(Cl)cc1Cl | inactive
19 | CC(N)C(=O)OC(C)(C)Cc1ccc(Cl)cc1 (stereo not given) | inactive
20 | O=P(O)(O)OP(=O)(O)O | inactive

Row | SMILES | Potency
21 | C=C(C)C(=O)OCc1ccccc1 | inactive
22 | Nc1ccc(S(=O)(=O)Nc2ccc(Cl)nn2)cc1 | inactive
23 | O=C1CC(c2ccc(Cl)cc2)CC(=O)N1 | inactive
24 | O=C1c2cccc3c2[C@H](CCC3)CN1[C@@H]1CN2CCC1CC2 | inactive
25 | CCOc1cc([N+](=O)[O-])c(OCC)cc1N1CCOCC1 | inactive
26 | CCOc1cc(NC(C)=O)ccc1C(=O)OC | inactive
27 | CCCCCCCCC1CCC(=O)O1 (stereo not given) | inactive
28 | CC(CO)c1ccccc1 (stereo not given) | inactive
29 | NCCN1CCOCC1 | inactive
30 | COCCOCCOCCOCCOCCO | inactive
31 | Cc1cc2cc3c(C)cc(=O)oc3c(C)c2o1 | inactive
32 | Cc1ccc(C=O)cc1C | inactive
33 | O=C(CS(=O)Cc1ccco1)NC/C=C\COc1cc(CN2CCCCC2)ccn1 (stereo not given) | inactive
34 | CC1(CO)CN(c2ccccc2)NC1=O (stereo not given) | inactive
35 | CC(CN)CC(C)(C)CCN (stereo not given) | inactive
36 | Cc1ccc2ccc(Cl)cc2n1 | inactive
37 | CC(COC(C)(C)C)OCCCO (stereo not given) | inactive
38 | O=S(=O)(O)CCN1CCN(CCO)CC1 | inactive
39 | CC(=O)Nc1ccc(S(=O)(=O)Nc2ccc([N+](=O)[O-])cc2)cc1 | inactive
40 | CCCCCCCCSCC | inactive
